Compounds with a hit are over-represented: about 7.4% of the library has one in this group of screens.
FXIIa mix inh – factor XIIa (human) inhibition, mixture screen. P00748. purified FXIIa, fluorogenic substrate, pooled mixtures. inhibition, % at 5 µM. hit rate 0.2% among 62,000. AID 684;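 also: 0% = enzyme without compound and 100% = no enzyme blank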
D1 allo mod – D1 dopamine receptor (human) allosteric modulation. hit rate 5.9% among 58,000. B-score at 10 µM. AID 641. HEK293 D1, CRE-luciferase, dopamine EC30 potentiation; actives deviate in either direction;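 active = luminescence count or its row- and column-corrected plate score outside the 99.7% band of the plate's sample wells, on either side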
Target sequence (P21728 whole entry, looked up): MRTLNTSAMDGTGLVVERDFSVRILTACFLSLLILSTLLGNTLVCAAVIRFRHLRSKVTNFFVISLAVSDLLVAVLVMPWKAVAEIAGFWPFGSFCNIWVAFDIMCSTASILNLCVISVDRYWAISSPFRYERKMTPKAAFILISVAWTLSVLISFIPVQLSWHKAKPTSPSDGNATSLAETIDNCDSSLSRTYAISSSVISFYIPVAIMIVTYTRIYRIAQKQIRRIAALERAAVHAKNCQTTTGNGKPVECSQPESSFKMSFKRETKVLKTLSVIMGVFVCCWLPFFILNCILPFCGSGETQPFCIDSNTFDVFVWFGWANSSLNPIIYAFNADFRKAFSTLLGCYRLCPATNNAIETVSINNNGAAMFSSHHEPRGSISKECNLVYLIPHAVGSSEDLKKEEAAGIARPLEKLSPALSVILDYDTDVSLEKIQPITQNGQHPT
hDAT+cocaine – modulates human dopamine transporter uptake under cocaine. LLC-PK1 hDAT cells, [14C]-dopamine uptake with cocaine IC80; actives deviate in either direction. Q01959. B-score at 10 µM. hit rate 1.3% among 110,000;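 active = Z score or B-score, a plate-position-corrected score, falls beyond the plate's 99.7% confidence bounds, in either direction; inactive = both scores lie inside the 99.7% bounds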;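 also: scored against the spread of the other compound wells on the same plate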
M1 ag – agonists of M1 muscarinic receptor; CHO-M1 cells, Fluo-4 calcium fluorescence, agonist mode; stronger effect = higher value; B-score at 10 µM; hit rate 3% among 64,000;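 active = fluorescence rise, raw or as B-score row- and column-corrected plate score, outside the 99.7% band of its plate's samples, either direction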
M1 antag – M1 muscarinic receptor (rat) antagonism | P08482 | hit rate 3.4% among 64,000 | CHO-M1 cells, Fluo-4 calcium, ACh EC80 antagonist mode; stronger effect = lower value | AID 628 | B-score at 10 µM;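 active = calcium fluorescence response, raw or row-and-column corrected B-score, differing from the plate sample mean either way at a set confidence level, mostly lower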
FXIa mix inh – blocks human factor XIa in pooled compound mixtures; hit rate 0.19% among 62,000; AID 680; inhibition, % at 5 µM; purified FXIa, fluorogenic substrate; P03951;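 also: each value is inhibition by a whole ten-compound pool holding the compound; 0% = enzyme with no mixture and 100% = wells lacking enzyme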
M1 agonist conf – confirmation of rat M1 muscarinic receptor agonists. shares compounds with M1 ag. AID 1488. hit rate 19% among 1,700. CHO-M1 cells, Fluo-4 calcium fluorescence, agonist mode; actives lie on both sides. fluorescence change (max-min) at 10 µM;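 active = fluorescence change differs from the solvent-only DMSO control mean at a set confidence level in both duplicate runs; inconclusive = differs from solvent-only control mean in just one of two runs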;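 also: an EC20 dose of acetylcholine follows compound addition during the same imaging run; raw fluorescence intensity difference in instrument units with no normalization to controls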
M4 agonist ctr – rat M4 muscarinic agonism, M1 counter-screen | fluorescence change (max-min) at 10 µM | CHO M4/Gqi5 cells, Fluo-4 calcium fluorescence, agonist mode; actives lie on both sides | shares compounds with M1 ag | hit rate 9% among 1,700;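 active = fluorescence change differing from the plate's solvent-only control wells at 99.7% confidence in both duplicates, whether higher or lower; inconclusive = differs from solvent controls in only one of two duplicates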
Numbers without * were called inactive; ? = inconclusive; · = no result given; ! = not confirmed by another sample. Rule as the data show it, unless noted: active = inhibition above about 20% (passing the limit was not always enough); inactive = the rest.

SMILES	FXIIa mix inh	D1 allo mod	hDAT+cocaine	M1 ag	M1 antag	FXIa mix inh	M1 agonist conf	M4 agonist ctr
C=CCN1C(c2ccc(OCC)cc2)=CS/C1=C(\C#N)c1nnc2n1CCCCC2	-2.4	-0.491	3.79*!	6.64*	-0.605	10.0	-3.65	-23.7
Cc1ccc(-c2csc3nnc(SCC(=O)Nc4cccc(C)n4)n23)cc1	-0.4	0.453	-0.267	3.89*	-0.626	-12.2	?	-12.7
CNC(=O)C1CC(=O)N(Cc2ccccc2)C(=Nc2ccc(OC)cc2)S1 (stereo not given)	·	-0.0263	-0.49	10.3*	-0.819	·	?	?
Cc1noc(C)c1COC(=O)c1ccc2c(c1)S(=O)(=O)c1ccccc1C2=O	-0.1	1.75	-1.19	0.382	-0.0107	5.8	·	·
COc1ccc(C2C(C#N)=C(N)N(c3sc4c(c3C#N)CCCC4)C3=C2C(=O)CC(C)(C)C3)cc1 (stereo not given)	·	·	0.25	·	·	·	·	·
COc1ccccc1N1CCN(Cc2nc(N)nc(Nc3ccc(C)c(Cl)c3)n2)CC1	-17.8	-1.26	1.12	3.34*	0.247	4.9	?	?
Cc1ccc(S(=O)(=O)N2CCCC(C(=O)O)C2)s1 (stereo not given)	-1.4	0.574	-0.589	-0.057	0.134	5.3	·	·
Cc1cc(N2CCN(c3nc4ccccc4s3)CC2)n2ncnc2n1	-17.3	-2.26	0.569	3.61*	-1.38	14.5	8.45	?
O=C(CSc1ncn[nH]1)N1CCN(S(=O)(=O)c2ccccc2)CC1	·	·	0.0281	·	·	·	·	·
CS(=O)(=O)N1CCC(C(=O)Nc2ccc(Oc3ccccc3)cc2)CC1	1.0	0.0211	0.436	3.2*	-0.531	3.0	?	-70.3
Cc1ccc(NCc2nnc(SCC(=O)N3CCc4ccccc43)n2C)cc1	2.4	-0.652	-0.722	-0.261	0.00882	6.1	·	·
Cc1nn(-c2ccccc2)c(Cl)c1/C=C/C(=O)c1ccccc1	·	·	-0.381	·	·	·	·	·
COc1ccc(S(=O)(=O)N(CC(=O)O)c2ccc(C)cc2)cc1	8.8	-0.542	-0.687	0.288	-0.676	0.4	·	·
CCOC(=O)C1=C(C)NC2=C(C(=O)CC(C)(C)C2)C1c1cccc(C)n1 (stereo not given)	-16.0	0.815	-1.01	0.975	0.896	6.7	·	·
Cc1cccc2cc3c(N)c(C#N)sc3nc12	-0.1	0.0738	2.09	8.56*	0.267	-3.5	8.88	?
COc1ccccc1N1CCN(C(c2cc3ccc(C)cc3[nH]c2=O)c2nnnn2C2CCCC2)CC1 (stereo not given)	-16.8	-0.564	0.557	-2.53*	1.34	-3.5	?	-60.4
CC(C)N1CC=C2C(C#N)=C(N)C(C#N)(C#N)C(c3ccccc3)C2C1 (stereo not given)	6.5	·	-0.758	225*	-0.296	6.1	427*	400*
CCN(CC)P1(=O)OC(c2cc(OC)c(OC)c(OC)c2)=Nc2c1c(C)nn2-c1ccccc1 (stereo not given)	11.9	0.251	1.39	4.42*	0.433	2.3	6.98	-33.1
CC1Cc2ccccc2N1C(=O)CN1C(=O)NC(C)(c2ccc3c(c2)OCCO3)C1=O (stereo not given)	8.3	0.391	0.659	5.62*	1.43	1.1	13.7	-16.6
COc1ccc(C2C(C#N)=C(N)N3C(=C2C#N)Sc2ccccc23)cc1 (stereo not given)	-25.4	0.391	0.164	46.1*	-1.53	7.7	131*	92.4
NC(=O)C1CC(=O)N(c2ccc(OCC(=O)Nc3cccc(C(F)(F)F)c3)cc2)C1 (stereo not given)	-2.7	-0.089	0.389	0.693	-0.0209	6.2	·	·
COc1ccc(-c2nc3c(c(=O)[nH]c(=O)n3Cc3ccccc3)n2C)cc1	·	·	-0.587	·	·	·	·	·
COCCCn1c(SCc2nnc(-c3ccc(OC)c(OC)c3)o2)nc2ccccc2c1=O	·	·	1.45	·	·	·	·	·
CCOC(=O)c1ccc(NC(=O)c2cccc(S(=O)(=O)N3CCOCC3)c2)cc1	11.2	0.0534	0.707	10.1*	-2.88*	5.2	-9.2	?
COc1ccc(C2C=C(c3ccccc3)Nc3ncnn32)cc1 (stereo not given)	5.9	-0.0277	1.03	9.71*	-0.485	1.0	85.6*	69.9
COC(=O)C(NC(=O)c1ccccc1)(Nc1cc(C)cc(C)n1)C(F)(F)F (stereo not given)	·	·	0.74	·	·	·	·	·
